# In article PMC5540273 (PLoS ONE, 2017):
# Test system: T1, DRAK1
# T1 construct: gene STK17A
# 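Note: kd values determined as follow-up on hits from a single-replicate KINOMEscan panel screen.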
row,Structure (SMILES),Kd [nM]
1,CC(C)(C)OC(=O)NC1CCCN(c2cc(-c3ccc4c(N)n[nH]c4c3)nc(N)n2)C1 (centres unmarked) [GSK2286096],130
2,C[C@H]1CC[C@@H](C(=O)Nc2ccccc2)CN1c1cc(-c2ccc3c(N)n[nH]c3c2)nc(N)n1 [GSK2283293],11
3,Fc1cccc(COc2ccc(Nc3ncnc4nn5ccccc5c34)cc2Cl)c1 [GW689066],> 10000
4,Nc1nc(-c2ccc3c(N)n[nH]c3c2)cc(N2CCCCC2)n1 [GSK2228768],110
5,CC(C)(C)c1ccc(-n2cnc3c(N)ncnc32)cc1 [SKF-97263],450

# Test system: DYRK1B
row,Structure (SMILES),Kd [nM]
1,CC(C)(C)OC(=O)NC1CCCN(c2cc(-c3ccc4c(N)n[nH]c4c3)nc(N)n2)C1 (centres unmarked) [GSK2286096],> 10000
2,Cc1cc(N2CCC(NS(=O)(=O)c3ccc(F)cc3)CC2)nc(Nc2cccc(C#N)c2)n1.O=C(O)C(F)(F)F [GSK1653537],2800
3,COc1ccc(Nc2nccc(N3CCC(NC(=O)c4cccc(NC(C)=O)c4)C3)n2)cc1 (centres unmarked) [GSK1379732],> 10000
4,Nc1n[nH]c2nnc(-c3ccccc3)cc12 [SB-517389],7000

# Test system: EGFR
row,Structure (SMILES),Kd [nM]
1,Cl.O=S(=O)(c1cccc(F)c1)c1ccc(Nc2ncnc3cc(Br)sc23)cc1Cl [GSK306886],61
2,Fc1cccc(COc2ccc(Nc3ncnc4cc[nH]c34)cc2Cl)c1,1.3
3,COc1cc2ncnc(Nc3ccc(OCc4ccccc4Br)c(Cl)c3)c2cc1OC.Cl [GI261590],2.4
4,Cl.c1ccc(Cn2ccc3cc(Nc4ncnc5ccccc45)ccc32)cc1 [GW275568],5
5,CS(=O)(=O)CCNCc1ccc(-c2ccc3ncnc(Nc4ccc(OCc5ccccc5)c(Cl)c4)c3c2)o1.Cl [GW574783],0.82
6,Cl.Fc1ccccc1COc1ccc(Nc2ncnc3ccc(-c4nnc(C(F)(F)F)o4)cc23)cc1Cl [GW424170],43
7,OCCOCCn1ccc2ncnc(Nc3ccc(Oc4cccc(Cl)c4)c(Cl)c3)c21,8.5
8,COc1cc2c(Nc3cccc(NC(=O)c4ccccc4)c3)ncnc2cc1OCCCN1CCOCC1 [GSK223810],1400
9,Oc1ccc2ncnc(Nc3ccc(OCc4ccccc4)cc3)c2c1 [GI262866],9.3
10,Cl.c1ccc(Cn2ncc3cc(Nc4ncnc5ccccc45)ccc32)cc1 [GW273749],7.6
11,Cn1ccc2ncnc(Nc3ccc(Oc4cccc(Cl)c4)c(Cl)c3)c21,4.3
12,O=C(CCO)NCCn1ccc2ncnc(Nc3ccc(Oc4cccc(C(F)(F)F)c4)c(Cl)c3)c21,2.3
13,CS(=O)(=O)CCNCc1nc(-c2ccc3ncnc(Nc4ccc(OCc5cccc(F)c5)c(Cl)c4)c3c2)cs1.Cl [GW583340],0.69
14,Clc1cc(Nc2ncnc3cc[nH]c23)ccc1OCc1ccccn1,8.4
15,N#Cc1ccc(Oc2ccc(Nc3ncnc4cc[nH]c34)cc2Cl)cc1,97
16,NC(=O)c1sc(-n2cnc3ccccc32)cc1OCc1ccccc1F [GSK1024306],1300
17,Fc1cccc(COc2ccc(Nc3ncnc4sc(-c5ccc[nH]5)cc34)cc2Cl)c1 [GW707818],2.6

# Test system: EPHA3
row,Structure (SMILES),Kd [nM]
1,CCn1c(-c2ccncc2)nc2cnccc21 [SB-735216],> 10000
2,Cl.Cn1ccc(-c2cccc(Nc3ccnc4cc(-c5nccs5)ccc34)c2)n1 [GW525701],> 10000
3,O=c1cc(N2CCOCC2)nc2n(Cc3cccc(Cl)c3)ccn12 [GSK2296823],> 10000
